Reference: PMC5540273 (PLoS ONE, 2017)
Values joined by “and” are separate entries in the source; they are usually repeats but may differ in a detail not shown here. Equal values may be shown once. Read-outs that look alike come from different tables or passages of the source.

How the values were obtained:
Conditions in all cases: n = 1
DAPK2 = tested on: DAPK2
DAPK3 = tested on: DAPK3
DCAMKL1 = tested on: T1, DCAMKL1
T1 construct: gene DCLK1

DCAMKL2 = tested on: T2, DCAMKL2
T2 construct: gene DCLK2

DCAMKL3 = tested on: T3, DCAMKL3
T3 construct: gene DCLK3

DDR1 = tested on: DDR1
DDR2 = tested on: DDR2
DLK = tested on: T4, DLK
T4 construct: gene MAP3K12

DMPK2 = tested on: T5, DMPK2
T5 construct: gene CDC42BPG

DMPK = tested on: DMPK
[1] = concentration: 1 μM, replicates: in singlicate
[2] = concentration: 1 μM,replicates: in singlicate, 1 µM
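Further: KINOMEscan kinase panel screen.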

COc1ccc2nc(-c3cccc(C)n3)nc(Nc3ccncc3)c2c1 [GSK204919]
%Inh (DAPK2; [1]): 0% | %Inh (DAPK3; [1]): 22% | %Inh (DCAMKL1; [1]): 5% | %Inh (DCAMKL2; [1]): 26% | %Inh (DCAMKL3; [1]): 0% | %Inh (DDR1; [1]): 58% | %Inh (DDR2; [1]): 5% | %Inh (DLK; [1]): 8% | %Inh (DMPK2; [1]): 91.1% | %Inh (DMPK; [1]): 0%

O=C(O)COc1ncnc2cc(-c3ccc4[nH]ncc4c3)sc12
%Inh (DAPK2; [1]): 0% | %Inh (DAPK3; [1]): 5% | %Inh (DCAMKL1; [1]): 0% | %Inh (DCAMKL2; [1]): 2% | %Inh (DCAMKL3; [1]): 8% | %Inh (DDR1; [1]): 0% | %Inh (DDR2; [1]): 7% | %Inh (DLK; [1]): 34% | %Inh (DMPK2; [1]): 3% | %Inh (DMPK; [1]): 13%

CSc1nn2c(=O)cc(N3CCOCC3)nc2n1Cc1cccc(C(F)(F)F)c1C [GSK2363608]
%Inh (DAPK2; [2]): 9% and 0% | %Inh (DAPK3; [2]): 27% and 0% | %Inh (DCAMKL1; [2]): 10% and 0% | %Inh (DCAMKL2; [1]): 0% | %Inh (DCAMKL3; [2]): 34% and 0% | %Inh (DDR1; [2]): 7% and 4% | %Inh (DDR2; [1]): 0% | %Inh (DLK; [2]): 34% and 0% | %Inh (DMPK2; [2]): 24% and 2% | %Inh (DMPK; [1]): 0%

O=C(Nc1n[nH]c2nc(-c3nccs3)c(Br)cc12)C1CCCC1 [SB-742609]
%Inh (DAPK2; [1]): 0% | %Inh (DAPK3; [1]): 5% | %Inh (DCAMKL1; [1]): 9% | %Inh (DCAMKL2; [1]): 16% | %Inh (DCAMKL3; [1]): 0% | %Inh (DDR1; [1]): 0% | %Inh (DDR2; [1]): 11% | %Inh (DLK; [1]): 14% | %Inh (DMPK2; [1]): 0% | %Inh (DMPK; [1]): 0%

O=C(Nc1n[nH]c2cc(-c3cccc(F)c3F)ccc12)C1CC1 [SB-733894]
%Inh (DAPK2; [1]): 24% | %Inh (DAPK3; [1]): 35% | %Inh (DCAMKL1; [1]): 21% | %Inh (DCAMKL2; [1]): 0% | %Inh (DCAMKL3; [1]): 0% | %Inh (DDR1; [1]): 0% | %Inh (DDR2; [1]): 0% | %Inh (DLK; [1]): 0% | %Inh (DMPK2; [1]): 0% | %Inh (DMPK; [1]): 0%

Cl.Oc1ccc(-c2nc(-c3ccccc3)[nH]c2-c2ccncc2)cc1 [SB-428218]
%Inh (DAPK2; [1]): 0% | %Inh (DAPK3; [1]): 31% | %Inh (DCAMKL1; [1]): 6% | %Inh (DCAMKL2; [1]): 15% | %Inh (DCAMKL3; [1]): 7% | %Inh (DDR1; [1]): 9% | %Inh (DDR2; [1]): 59% | %Inh (DLK; [1]): 58% | %Inh (DMPK2; [1]): 0% | %Inh (DMPK; [1]): 0%

COc1ccc(CNC(=O)NC2CCN(c3ccnc(Nc4cc(OC)c(OC)c(OC)c4)n3)C2)cc1 (stereo not drawn) [GSK1379748]
%Inh (DAPK2; [1]): 0% | %Inh (DAPK3; [1]): 10% | %Inh (DCAMKL1; [1]): 5% | %Inh (DCAMKL2; [1]): 0% | %Inh (DCAMKL3; [1]): 0% | %Inh (DDR1; [1]): 1% | %Inh (DDR2; [1]): 45% | %Inh (DLK; [1]): 100% | %Inh (DMPK2; [1]): 2% | %Inh (DMPK; [1]): 0%

CCn1c(-c2cccnc2O)nc2cnccc21 [SB-736715]
%Inh (DAPK2; [1]): 0% | %Inh (DAPK3; [1]): 0% | %Inh (DCAMKL1; [1]): 0% | %Inh (DCAMKL2; [1]): 3% | %Inh (DCAMKL3; [1]): 0% | %Inh (DDR1; [1]): 0% | %Inh (DDR2; [1]): 0% | %Inh (DLK; [1]): 19% | %Inh (DMPK2; [1]): 0% | %Inh (DMPK; [1]): 0%

O=C1NC(=O)C(N2CCc3ccccc32)=C1c1ccccc1Cl [SB-373598]
%Inh (DAPK2; [1]): 23% | %Inh (DAPK3; [1]): 4% | %Inh (DCAMKL1; [1]): 10% | %Inh (DCAMKL2; [1]): 0% | %Inh (DCAMKL3; [1]): 11% | %Inh (DDR1; [1]): 12% | %Inh (DDR2; [1]): 14% | %Inh (DLK; [1]): 0% | %Inh (DMPK2; [1]): 12% | %Inh (DMPK; [1]): 26%

COc1cc(Nc2nccc(N3CCC(NC(=O)Nc4cc(C)ccc4C)C3)n2)cc(OC)c1OC (stereo not drawn) [GSK1379762]
%Inh (DAPK2; [1]): 0% | %Inh (DAPK3; [1]): 7% | %Inh (DCAMKL1; [1]): 0% | %Inh (DCAMKL2; [1]): 12% | %Inh (DCAMKL3; [1]): 0% | %Inh (DDR1; [1]): 43% | %Inh (DDR2; [1]): 10% | %Inh (DLK; [1]): 30% | %Inh (DMPK2; [1]): 22% | %Inh (DMPK; [1]): 0%

Fc1cc(Cl)ccc1Nc1ccnc2cc(I)ccc12 [GW551191]
%Inh (DAPK2; [1]): 0% | %Inh (DAPK3; [1]): 9% | %Inh (DCAMKL1; [1]): 15% | %Inh (DCAMKL2; [1]): 0% | %Inh (DCAMKL3; [1]): 0% | %Inh (DDR1; [1]): 33% | %Inh (DDR2; [1]): 8% | %Inh (DLK; [1]): 27% | %Inh (DMPK2; [1]): 8% | %Inh (DMPK; [1]): 21%

COc1ccccc1-c1ccc2c(NC(=O)C3CC3)n[nH]c2n1 [SB-711239]
%Inh (DAPK2; [1]): 11% | %Inh (DAPK3; [1]): 3% | %Inh (DCAMKL1; [1]): 0% | %Inh (DCAMKL2; [1]): 3% | %Inh (DCAMKL3; [1]): 0% | %Inh (DDR1; [1]): 10% | %Inh (DDR2; [1]): 22% | %Inh (DLK; [1]): 5% | %Inh (DMPK2; [1]): 0% | %Inh (DMPK; [1]): 1%

C[C@@H]1CCCCN1c1cc(-c2ccc3c(N)n[nH]c3c2)nc(N)n1 [GSK2258759]
%Inh (DAPK2; [1]): 0% | %Inh (DAPK3; [1]): 19% | %Inh (DCAMKL1; [1]): 2% | %Inh (DCAMKL2; [1]): 0% | %Inh (DCAMKL3; [1]): 0% | %Inh (DDR1; [1]): 0% | %Inh (DDR2; [1]): 0% | %Inh (DLK; [1]): 21% | %Inh (DMPK2; [1]): 0% | %Inh (DMPK; [1]): 0%

CN1C(=O)C(Nc2ccc(Cl)c(C(=O)O)c2)=C(c2ccc(Cl)cc2)C1=O [SB-404290]
%Inh (DAPK2; [1]): 9% | %Inh (DAPK3; [1]): 14% | %Inh (DCAMKL1; [1]): 0% | %Inh (DCAMKL2; [1]): 6% | %Inh (DCAMKL3; [1]): 10% | %Inh (DDR1; [1]): 0% | %Inh (DDR2; [1]): 0% | %Inh (DLK; [1]): 0% | %Inh (DMPK2; [1]): 0% | %Inh (DMPK; [1]): 0%

COc1ccc(Nc2nccc(NCCNC(=O)Nc3ccccc3F)n2)cc1 [GSK1379901]
%Inh (DAPK2; [1]): 0% | %Inh (DAPK3; [1]): 8% | %Inh (DCAMKL1; [1]): 15% | %Inh (DCAMKL2; [1]): 0% | %Inh (DCAMKL3; [1]): 8% | %Inh (DDR1; [1]): 11% | %Inh (DDR2; [1]): 0% | %Inh (DLK; [1]): 0% | %Inh (DMPK2; [1]): 0% | %Inh (DMPK; [1]): 0%

CC(=O)Nc1nc2cnc(Nc3cc(NC(=O)c4cccc(CCC#N)c4)ccc3C)nc2s1
%Inh (DAPK2; [1]): 6% | %Inh (DAPK3; [1]): 8% | %Inh (DCAMKL1; [1]): 12% | %Inh (DCAMKL2; [1]): 13% | %Inh (DCAMKL3; [1]): 12% | %Inh (DDR1; [1]): 100% | %Inh (DDR2; [1]): 86% | %Inh (DLK; [1]): 0% | %Inh (DMPK2; [1]): 3% | %Inh (DMPK; [1]): 12%

Cc1ccc(NC(=O)Nc2cccc(C(F)(F)F)c2)cc1 [GSK955403]
%Inh (DAPK2; 1 µM): 3% | %Inh (DAPK3; 1 µM): 24% | %Inh (DCAMKL1; 1 µM): 0% | %Inh (DCAMKL2; 1 µM): 0% | %Inh (DCAMKL3; 1 µM): 13% | %Inh (DDR1; 1 µM): 43% | %Inh (DDR2; 1 µM): 65% | %Inh (DLK; 1 µM): 0% | %Inh (DMPK2; 1 µM): 0% | %Inh (DMPK; 1 µM): 0%

CCCc1ccc(S(=O)(=O)NC2CCN(c3ccnc(Nc4ccc(F)cc4)n3)C2)cc1 (stereo not drawn) [GSK1379715]
%Inh (DAPK2; [1]): 0% | %Inh (DAPK3; [1]): 7% | %Inh (DCAMKL1; [1]): 10% | %Inh (DCAMKL2; [1]): 0% | %Inh (DCAMKL3; [1]): 0% | %Inh (DDR1; [1]): 0% | %Inh (DDR2; [1]): 7% | %Inh (DLK; [1]): 0% | %Inh (DMPK2; [1]): 0% | %Inh (DMPK; [1]): 0%
